Measured values: PubChem BioAssay (NCI)
“And” between values parts separate entries of the source, which are not always exact repeats. Equal values may be shown once. This is part of a sample that, as a whole, favours compounds with a hit. Of some 79,000 tested, about 15% had one in any assay. No stated cut-off is given here; in the data, active means growth inhibition above about 70%; inactive means the rest.

How the values were obtained:
[1] = NCI Yeast Anticancer Drug Screen. Data for the rad50 strain (AID 155);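 further: 0% = growth of vehicle-only cultures of the same strain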; conditions: S. cerevisiae rad50 strain growth inhibition, hits give high values; at 50.0 µM unless noted
Outline: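 Inhibition values express reduced yeast growth in compound-treated cultures relative to vehicle-treated controls.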

[2] = NCI Yeast Anticancer Drug Screen. Data for the mec2-1 strain (AID 157); conditions: S. cerevisiae mec2-1 strain, hits give high values; at 50.0 µM unless noted
Outline: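 Cells of the genetically defined mec2-1 yeast strain are incubated with test compound. Inhibition of growth is calculated against vehicle-treated controls.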

[3] = NCI Yeast Anticancer Drug Screen. Data for the sgs1 mgt1 strain (AID 161);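 further: 0% = growth of cultures given vehicle only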; conditions: S. cerevisiae sgs1 mgt1 strain, hits give high values; at 50.0 µM unless noted
Outline: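 Mutant yeast exposed to compound; growth scored against vehicle-only wells.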

[4] = NCI Yeast Anticancer Drug Screen. Data for the cln2 rad14 strain (AID 165);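 further: 0% = growth equal to vehicle treated cultures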; conditions: S. cerevisiae cln2 rad14 strain, hits give high values; at 50.0 µM unless noted
Outline: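 The screen exposed genetically defined yeast (cln2 rad14) to test compounds and scored growth inhibition relative to vehicle-treated controls.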

[5] = NCI Yeast Anticancer Drug Screen. Data for the bub3 strain (AID 167); conditions: S. cerevisiae bub3 mutant strain, hits give high values; at 50.0 µM unless noted
Outline: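 Steps: expose the mutant yeast strain to compound; grow alongside vehicle-treated cultures; measure growth; express inhibition against the vehicle cultures.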

[6] = NCI Yeast Anticancer Drug Screen. Data for the mlh1 rad18 strain (AID 175); conditions: S. cerevisiae mlh1 rad18 strain growth inhibition, hits give high values; at 50.0 µM unless noted
Outline: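 Compound-treated yeast growth, normalised to vehicle controls. Strain bears defined DNA repair mutations.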

Measured: growth inhibition

CCN(CC)c1ccc(N=Nc2ccc(-c3nc4cccnc4o3)cc2)cc1
inactive: [1] -21.4% | [2] -19.2% | [3] -22.9% | [4] -1.7% | [5] 2.15% | [6] -39.3%

O=C1NCC(CCl)O1 (configuration not stated)
inactive: [1] 8.3% | [2] -12.2% | [3] -2.15% | [4] 9.3% | [5] 18.1% | [6] 1.9%

O=C(O)c1ccc(NCC(O)COc2ccc([N+](=O)[O-])cc2)cc1 (configuration not stated)
inactive: [1] -6.7% | [2] 4.85% | [3] -2.8% | [4] 5.4% | [5] -3.55% | [6] 0.25%

Oc1cccc2c1CCCC2
inactive: [1] -1.25% | [2] -12.2% | [3] -37% | [4] -16.4% | [5] -1.85% | [6] -3.9%

CCOC(=O)Nc1ccc(F)cc1C
inactive: [1] 14.8% | [2] 5.3% | [3] -7.55% | [4] -4% | [5] 7.3% | [6] -1%

Cc1cn(C2CC(OP(=O)(O)OCC3OC(n4ccc(N)nc4=O)C(O)C3O)C(CO)O2)c(=O)[nH]c1=O (configuration not stated)
inactive: [1] 7.55% | [2] 1.5% | [3] 8.15% | [4] 13.7% | [5] -23.6% | [6] -74.2%

Brc1ccc(-c2ccccc2)cc1
inactive: [1] 28.8% | [2] 17.8% | [3] 17.2% | [4] 15.1% | [5] 8.9% | [6] 21.4%

CC(=O)Nc1ccc(S(N)(=O)=O)cc1
inactive: [1] 16.6% and -34.8% | [2] 15.6% and 8.55% | [3] 16.1% and 21.3% | [4] 12% and -4.55% | [5] 1.75% and -3.65% | [6] 13.6% and 37%

COc1ccc2c(c1)[n+](=O)c(C(=O)C/C(=N\NC(=O)C[N+](C)(C)C)C(=O)Nc1cc(Cl)ccc1Cl)c(C)n2O
inactive: [1] -27.9% | [2] -12.7% | [3] -43.6% | [4] 9.3% | [5] -23.1% | [6] -23.4%

Cc1cc(C(c2ccccc2)n2c3ccccc3c3ccccc32)cc(C)c1O (configuration not stated)
inactive: [1] 6.5% | [2] 11.3% | [3] 8.45% | [4] 0.25% | [5] -7.55% | [6] 16.4%

O=C1CSC(c2ccccc2Cl)N1c1n[nH]c(=S)s1 (configuration not stated)
inactive: [1] -13.8% | [2] -17.6% | [3] -9.5% | [4] -55% | [5] -23.6% | [6] 1%

O=CC(NC(=O)N(CCCl)N=O)C(O)C(O)C(O)CO (configuration not stated)
inactive: [1] -8% | [2] -2.3% | [3] 2.15% | [4] -1.7% | [5] -4.95% | [6] 5.75%

COCS(=O)(=O)c1ccccc1
inactive: [1] 2.55% | [2] -6.1% | [3] 11.8% | [4] 14.3% | [5] 6.55% | [6] 0.15%

N#CC1CCC[N-]C1.N#CC1CCC[N-]C1.[Cl][Pt+2][Cl] (configuration not stated)
inactive: [1] 50.6% | [2] 4.75% | [3] 32.4% | [4] 21.1% | [5] 4.3% | [6] 42.4%

CC1C(c2ccccc2)OCCN1C(N)=S (configuration not stated)
inactive: [1] 21.9% | [2] 1% | [3] 52.4% | [4] 17.9% | [5] 24.1% | [6] 23.3%

CCN1CCN(c2nc3ccccc3c3c2CCOc2ccccc2-3)CC1
inactive: [1] -12.4% | [2] -16.9% | [3] -15.8% | [4] 19.1% | [5] 0.25% | [6] 6%

Cc1cc(S(=O)(=O)Nc2n[nH]c(N)n2)c(S)cc1Cl
inactive: [1] 11.4% | [2] 7.45% | [3] -6.65% | [4] -4.6% | [5] 1.1% | [6] 12.8%

O=Cc1cccc2ccc3cccc(C(=O)Cl)c3c12
inactive: [1] 20.4% | [2] 46.9% | [3] 37.8% | [4] 18% | [5] 62.5% | [6] 32.5%

CCCCCc1cc[n+](CC(=O)c2ccc(F)cc2)cc1
inactive: [1] -6.55% | [2] 13.6% | [3] 23.1% | [4] -35.6% | [5] 45.6% | [6] 13.5%

Cc1cc(=O)[nH]c(NNC(C#N)c2cccc([N+](=O)[O-])c2)n1 (configuration not stated)
inactive: [1] -18.5% | [2] -11.1% | [3] -31.1% | [4] -12.8% | [5] -7.4% | [6] -39.5%

COc1ccc(C2=C(N)c3ncccc3C2=O)cc1
inactive: [1] 5.55% | [2] -5.05% | [3] 7.4% | [4] 4.65% | [5] 19.9% | [6] -70.3%

C/C=C/C(=O)Oc1ccc[nH]c1=O
inactive: [1] -10.9% | [2] 13.1% | [3] 4.85% | [4] -2.15% | [5] 11.8% | [6] -4.25%

CCS(=O)(=O)CC(O)CS(=O)(=O)CC
inactive: [1] 6.5% | [2] -6.35% | [3] -38% | [4] -4.95% | [5] -6.35% | [6] -15.4%

C/C=C1\CC2C=CC1C2 (configuration not stated) (tested in a mixture with another compound)
inactive: [1] 5.35% | [2] -15.4% | [3] 3.25% | [4] 0.5% | [5] 11.6% | [6] 8.15%

COc1ccc(SSc2ccc(OC)cc2C(=O)O)c(C(=O)O)c1
inactive: [1] -4% | [2] -19.1% | [3] -21.1% | [4] 1.4% | [5] -36.1% | [6] 1.8%

CCC(=O)Nc1ccccc1Cl
inactive: [1] 3.6% | [2] -1.1% | [3] -15.4% | [4] -42.6% | [5] -1.95% | [6] 4.95%

CCN(CC)/N=C/c1cc([N+](=O)[O-])ccc1O
inactive: [1] 24.9% | [2] 5.4% | [3] -6.85% | [4] -50.9% | [5] 2.9% | [6] 15.7%

COc1ccc(OC)c(N)c1
inactive: [1] -4.3% | [2] -8.4% | [3] -7.55% | [4] 16.4% | [5] 3.6% | [6] -22.9%

O=C(O)C(NCCCCCNC(C(=O)O)c1ccccc1)c1ccccc1 (configuration not stated)
inactive: [1] 15.8% | [2] 21.2% | [3] 15.9% | [4] 24.9% | [5] 13.9% | [6] 24.6%

CCOC(=O)CCC(NC(=O)OCc1ccccc1)C(=O)NNC(=O)OC(C)(C)C (configuration not stated)
inactive: [1] 30.1% | [2] 22% | [3] 36.5% | [4] 15.7% | [5] 5.15% | [6] 21.3%

O=C(F)c1cccc2ccccc12
inactive: [1] -25.9% | [2] -14.7% | [3] -1% | [4] 7.6% | [5] -19.6% | [6] -31.3%

O=C(O)c1nc(-c2ccccc2)ncc1-c1nnnn1-c1ccccc1
inactive: [1] -37.7% | [2] 3.75% | [3] -21.9% | [4] 4.7% | [5] -18.7% | [6] -7.1%

CC(=O)C1=CCCCC1
inactive: [1] 6.1% | [2] -2.8% | [3] -3.3% | [4] 11.7% | [5] 14.7% | [6] -7.8%

C[N+](C)(C)CCc1ccc(Cl)cc1
inactive: [1] 10.2% | [2] 7.45% | [3] 9.7% | [4] -3.7% | [5] -0.05% | [6] 21.8%

Nc1nc(N)c2nc(SC34CC5CC(CC(C5)C3)C4)c(N)nc2n1
inactive: [1] -1.6% | [2] 2.05% | [3] -7.1% | [4] -20.8% | [5] -3.65% | [6] 1.4%

COc1ccc(OCc2ccc(OC)c(OC)c2)cc1
inactive: [1] 7.2% | [2] -3.7% | [3] -11.2% | [4] -10.7% | [5] -8.15% | [6] -7.35%

OC1COC(OCc2ccccc2)C(O)C1O (configuration not stated)
inactive: [1] -16.4% and -2.85% | [2] -25.7% and -19.6% | [3] -18.1% and -11.5% | [4] -18.2% and -46.3% | [5] 2.25% and 6% | [6] -3.4% and -12.2%
